“And” between values parts separate entries of the source, which are not always exact repeats. Equal entries are not always repeated. Hit rate of the full screen: of about 5,500 compounds, about 2,000 (36%) were called active. Another 18% or so got no clear call; they are omitted. Rule as the data show it: active = normalized growth mostly below about 0.91 (no sharp cut-off); inconclusive = no clear call, values can overlap the other calls; inactive = mostly above about 0.92. The list shows a part of the results.
Experiment: chemical genetic growth profiling, strain panel (AID 1159580);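 also: tested at 20 µM; growth read once vehicle control cultures reached saturation at 30 °C; 1 = growth at the plate median or of vehicle wells; lower values mean less growth of the strain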
Settings: S. cerevisiae deletion strains, growth OD
[1] = locus YAR019C, strain CDC15, stronger effect = lower value
[2] = locus YBL105C, strain PKC1, stronger effect = lower value
[3] = locus YBR135W, strain CKS1, stronger effect = lower value
[4] = locus YBR136W, strain MEC1, stronger effect = lower value
[5] = locus YBR160W, strain CDC28, stronger effect = lower value
[6] = locus YDL017W, strain CDC7, stronger effect = lower value
[7] = locus YDL028C, strain MPS1, stronger effect = lower value
[8] = locus YDL101C, strain DUN1, stronger effect = lower value
[9] = locus YDL108W, strain KIN28, stronger effect = lower value
[10] = locus YDL132W, strain cdc53, stronger effect = lower value
[11] = locus YDL214C, strain PRR2, stronger effect = lower value
[12] = locus YDR052C, strain DBF4, stronger effect = lower value
[13] = locus YDR054C, strain cdc34, stronger effect = lower value
[14] = locus YDR226W, strain ADK1, stronger effect = lower value
[15] = locus YDR477W, strain SNF1, stronger effect = lower value
[16] = locus YER123W, strain YCK3, stronger effect = lower value
[17] = locus YER133W, strain GLC7, stronger effect = lower value
[18] = locus YFL009W, strain cdc4, stronger effect = lower value
[19] = locus YFL029C, strain CAK1, stronger effect = lower value
[20] = locus YFR003C, strain YPI1, stronger effect = lower value
[21] = locus YFR019W, strain FAB1, stronger effect = lower value
[22] = locus YFR028C, strain CDC14, stronger effect = lower value
[23] = locus YGR040W, strain KSS1, stronger effect = lower value
[24] = locus YGR052W, strain FMP48, stronger effect = lower value
[25] = locus YGR092W, strain DBF2, stronger effect = lower value
[26] = locus YHR030C, strain SLT2, stronger effect = lower value
[27] = locus YHR079C, strain IRE1, stronger effect = lower value
[28] = locus YHR082C, strain KSP1, stronger effect = lower value
[29] = locus YHR205W, strain SCH9, stronger effect = lower value
[30] = locus YIL147C, strain SLN1, stronger effect = lower value
[31] = locus YJL095W, strain BCK1, stronger effect = lower value
[32] = locus YJL128C, strain PBS2, stronger effect = lower value
[33] = locus YJL157C, strain FAR1, stronger effect = lower value
[34] = locus YJR016C, strain ILV3, stronger effect = lower value
[35] = locus YJR066W, strain TOR1 (second series), stronger effect = lower value
[36] = locus YJR066W, strain TOR1, stronger effect = lower value
[37] = locus YKL048C, strain ELM1, stronger effect = lower value
[38] = locus YKL067W, strain YNK1, stronger effect = lower value
[39] = locus YKL101W, strain HSL1, stronger effect = lower value
[40] = locus YKL193C, strain SDS22, stronger effect = lower value
[41] = locus YKL203C, strain TOR2, stronger effect = lower value
[42] = locus YLR113W, strain HOG1, stronger effect = lower value
[43] = locus YLR133W, strain CKI1, stronger effect = lower value
[44] = locus YLR403W, strain SFP1, stronger effect = lower value
[45] = locus YML070W, strain DAK1, stronger effect = lower value
[46] = locus YMR001C, strain CDC5, stronger effect = lower value
[47] = locus YMR205C, strain PFK2 (second series), stronger effect = lower value
[48] = locus YMR277W, strain FCP1, stronger effect = lower value
[49] = locus YNL006W, strain LST8, stronger effect = lower value
[50] = locus YNL020C, strain ARK1, stronger effect = lower value
[51] = locus YNL161W, strain CBK1, stronger effect = lower value
[52] = locus YNL183C, strain NPR1, stronger effect = lower value
[53] = locus YNL207W, strain RIO2, stronger effect = lower value
[54] = locus YNL222W, strain SSU72, stronger effect = lower value
[55] = locus YNL307C, strain MCK1 (second series), stronger effect = lower value
[56] = locus YOL078W, strain AVO1, stronger effect = lower value
[57] = locus YOL136C, strain PFK27, stronger effect = lower value
[58] = locus YOR061W, strain CKA2, stronger effect = lower value
[59] = locus YOR119C, strain RIO1, stronger effect = lower value
[60] = locus YOR231W, strain MKK1, stronger effect = lower value
[61] = locus YOR329C, strain SCD5, stronger effect = lower value
[62] = locus YPL031C, strain PHO85, stronger effect = lower value
[63] = locus YPL153C, strain RAD53, stronger effect = lower value
[64] = locus YPL204W, strain HRR25, stronger effect = lower value
[65] = locus YPL209C, strain IPL1, stronger effect = lower value
[66] = locus YPL256C, strain CLN2, stronger effect = lower value
[67] = locus YPR025C, strain CCL1, stronger effect = lower value
[68] = locus YPR106W, strain ISR1, stronger effect = lower value
[69] = locus YPR111W, strain DBF20, stronger effect = lower value
[70] = strain NNK1, stronger effect = lower value
[71] = strain TSCII, stronger effect = lower value
[72] = locus YAL040C, strain CLN3, stronger effect = lower value
[73] = locus YCL061C, strain MRC1 (second series), stronger effect = lower value
[74] = locus YDR363W, strain ESC2, stronger effect = lower value
[75] = locus YER002W, strain NOP16, stronger effect = lower value
[76] = locus YGR229C, strain SMI1, stronger effect = lower value
[77] = locus YMR263W, strain SAP30, stronger effect = lower value
[78] = locus YNL175C, strain NOP13, stronger effect = lower value
[79] = locus YNL197C, strain WHI3, stronger effect = lower value
[80] = locus YNL224C, strain SQS1, stronger effect = lower value
[81] = locus YOR083W, strain WHI5 (second series), stronger effect = lower value
[82] = locus YPL241C, strain CIN2, stronger effect = lower value

Measured: normalized growth

CSc1n[nH]c(-c2cc(C(F)(F)F)cc(C(F)(F)F)c2)n1
active: [26] 0.671 | [42] 0.615 | [66] 0.709
inactive: [1] 0.939 | [2] 0.952 | [3] 0.946 | [4] 0.948 | [5] 0.939 | [6] 0.955 | [7] 0.939 | [8] 0.973 | [9] 0.918 | [10] 0.955 | [11] 0.892 | [12] 0.977 | [13] 0.938 | [14] 0.942 | [15] 0.895 | [16] 0.892 | [17] 0.935 | [18] 0.92 | [19] 0.918 | [20] 0.953 | [21] 0.979 | [22] 0.936 | [23] 0.893 | [24] 0.92 | [25] 0.894 | [27] 0.82 | [28] 0.914 | [29] 0.785 | [30] 0.941 | [31] 0.791 | [32] 0.859 | [33] 0.938 | [34] 0.947 | [35] 0.939 | [36] 0.859 | [37] 0.904 | [38] 0.887 | [39] 0.853 | [40] 0.939 | [41] 1 | [43] 0.904 | [44] 0.927 | [45] 0.878 | [46] 0.937 | [47] 0.925 | [48] 0.921 | [49] 0.945 | [50] 0.897 | [51] 0.948 | [52] 0.868 | [53] 0.947 | [54] 0.927 | [55] 0.856 | [56] 0.953 | [57] 0.84 | [58] 0.937 | [59] 0.942 | [60] 0.776 | [61] 0.95 | [62] 0.885 | [63] 0.887 | [64] 0.864 | [65] 0.952 | [67] 0.946 | [68] 0.929 | [69] 0.952 | [70] 0.917 | [71] 0.937

Clc1cc(Cl)cc(-c2nc(SCc3ccc(Cl)cc3Cl)n[nH]2)c1
inactive: [1] 0.991 | [2] 0.99 | [3] 0.982 | [4] 0.998 | [5] 0.991 | [6] 0.987 | [7] 0.995 | [8] 1 | [9] 0.986 | [10] 0.981 | [11] 0.913 | [12] 0.998 | [13] 0.984 | [14] 0.992 | [15] 0.938 | [16] 0.908 | [17] 0.968 | [18] 0.981 | [19] 0.995 | [20] 0.995 | [21] 0.901 | [22] 1 | [23] 0.964 | [24] 0.937 | [25] 0.839 | [27] 0.845 | [28] 0.911 | [29] 0.829 | [30] 0.992 | [31] 0.81 | [32] 0.964 | [33] 0.942 | [34] 0.987 | [35] 0.98 | [36] 0.893 | [37] 0.964 | [38] 0.882 | [39] 0.891 | [40] 0.985 | [41] 1.05 | [43] 0.924 | [44] 0.963 | [45] 0.92 | [46] 0.988 | [47] 0.927 | [48] 0.983 | [49] 0.965 | [50] 0.914 | [51] 0.991 | [52] 0.916 | [53] 0.983 | [54] 0.987 | [55] 0.864 | [56] 0.985 | [57] 0.893 | [58] 0.756 | [59] 0.956 | [60] 0.873 | [61] 0.986 | [62] 0.927 | [63] 0.889 | [64] 0.915 | [65] 0.985 | [67] 0.98 | [68] 0.981 | [69] 0.948 | [70] 0.981 | [71] 0.993
active: [26] 0.356 | [42] 0.772 | [66] 0.835

NN=C(N)N
inactive: locus YAL013W, strain DEP1, stronger effect = lower value 1.03 and 1.01 | [72] 0.987 and 0.992 | [73] 1 | [74] 1.03 | [75] 1.03 and 0.995 | [76] 1.03 | [77] 1.01 | locus YNL153C, strain GIM3, stronger effect = lower value 1.01 | [78] 1.02 and 1.01 | [79] 1.01 | [80] 0.993 and 1.03 | [81] 1.02 and 1.01 | [82] 1.01

CCN(CC)c1ncnc2c1ncn2[C@@H]1O[C@H](COP(=O)(O)OP(=O)(O)C(Br)(Br)P(=O)(O)O)[C@@H](O)[C@H]1O
inactive: [72] 1.05 | [73] 1 | [74] 0.937 | [75] 1 | [76] 0.992 | [77] 0.991 | locus YNL128W, strain TEP1, stronger effect = lower value 1 | [78] 0.992 | [79] 0.977 | [80] 0.971 | locus YNL322C, strain KRE1, stronger effect = lower value 0.995 | [81] 0.979 | [82] 1.01

— PubChem BioAssay AID1159580 (chemical genetic matrix, 2015)
